Test [1] has as its target Bile acid receptor (Homo sapiens) (UniProt Q96RI1). Briefly: qHTS assay for small molecule antagonists of farnesoid X receptor signaling (AID 588526). Further: on the % scale 0 is the no-effect control and ±100 the full control effect. In outline:
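Concentration-response titrations were fitted to the Hill equation for half-maximal inhibition and maximal response, with data normalised to 50 uM chenodeoxycholic acid and DMSO control wells. Cells: FXR-UAS-bla HEK293T, dialyzed FBS.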

Test [2] can be described thus: qHTS assay for small molecule antagonists of peroxisome proliferator-activated receptor delta signaling (AID 588535; active means well fitted inhibition curve with a large enough effect in the signal ratio, with a control signal flat, not every such curve was filed as active; the % refers to the signal ratio;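 on max response: cells co-treated with a PPAR-delta agonist as stimulator during compound exposure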). Conditions: HEK293T PPARd-UAS-bla, beta-lactamase FRET ratio, 18 h; 460 nm channel. Summed up: (§1)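 GeneBLAzer PPAR-delta-UAS-bla HEK293T cells in medium with 2% charcoal/dextran FBS were preincubated 5 hrs at 37 C, then given compounds, incubated 18 hrs at 37 C, and read by CCF4 beta-lactamase fluorescence; IC50 from Hill fits.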
(In general: qHTS replaces the single test concentration by a dilution series.)

Test [3] has as its target Peroxisome proliferator-activated receptor delta (Homo sapiens) (UniProt Q03181). Described as above. Summed up:
as §1

For test [4], the target named is Peroxisome proliferator-activated receptor gamma (Homo sapiens) (UniProt P37231). Put plainly: qHTS assay for small molecule agonists of peroxisome proliferator-activated receptor gamma signaling (AID 588536; active means well fitted curve in the direction sought with a large enough effect in the signal ratio, with a control signal flat, not every such curve was filed as active; the % refers to the signal ratio;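 further: 0% = DMSO basal wells and 100% = rosiglitazone at 2 µM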). In outline:
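HEK293 UAS-bla reporter line, 1% charcoal/dextran FBS; titration, 16 h, 37 C; CCF4 loading 2 h RT; fluorescence 460/530 nm. Normalized to rosiglitazone 2 uM = 100%, DMSO = 0%.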

For test [5], the target named is Vitamin D3 receptor (Homo sapiens) (UniProt P11473). Briefly: qHTS assay for small molecule antagonists of vitamin D receptor signaling (AID 588541).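 Further: receptor activated by calcitriol during compound treatment; series mostly up to about 77 µM; on the % scale 0 is the no-effect control and ±100 the full control effect.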 In outline:
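VDR-UAS-bla HEK293T cells (2000/well, 2% charcoal-stripped FBS) were treated with titrated compounds plus 1-alpha,25-dihydroxyvitamin D3 (50 nM or 3 nM final) for 16 h at 37 C. CCF4 beta-lactamase fluorescence was read; Hill fits gave IC50.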

For test [6] the target is unchanged. Put plainly: qHTS assay for small molecule agonists of vitamin D receptor signaling (AID 588543).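 Further: 0% = DMSO basal and 100% = reference agonist control.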 In outline:
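Agonist-mode beta-lactamase reporter: HEK293T VDR-UAS-bla cells in charcoal-stripped 2% FBS, compound series 16 h 37 C, CCF4 2 h RT. EC50 from Hill fit, scaled against DMSO and 50 nM calcitriol control.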

Test [7] can be described thus: qHTS assay for small molecule agonists of retinoid X receptor alpha signaling (AID 588544).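 On activation: 0% = DMSO basal wells and 100% = reference agonist.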 The following applies: HEK293T RXRa-UAS-bla, beta-lactamase reporter, 18 h; 530 nm emission.
Test [8] has as its target Retinoic acid receptor RXR-alpha (Homo sapiens) (UniProt P19793). The description is as above.
Test [9] addresses Thyroid hormone receptor beta (Homo sapiens) (UniProt P10828). Briefly: qHTS assay for small molecule agonists of thyroid hormone receptor beta signaling (AID 588545). Summed up: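 Agonist activity was read as beta-lactamase CCF4 fluorescence (405 ex, 460/530 em), scaled between DMSO (0%) and 10 nM T3 (100%), then Hill-fitted for EC50 and efficacy. HEK 293 TR-UAS-bla cells in 2% charcoal/dextran FBS medium were exposed 18 h at 37 C.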

Test [10] can be described thus: qHTS assay for small molecule antagonists of retinoid X receptor alpha signaling (AID 588546; active means well fitted inhibition curve with a large enough effect in the signal ratio, with a control signal flat, not every such curve was filed as active; the % refers to the signal ratio;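 further: cells stimulated with 9-cis-retinoic acid as agonist; on the % scale 0 is the no-effect control and ±100 the full control effect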). The following applies: HEK293T RXRa-UAS-bla, beta-lactamase ratio, antagonist mode; measured here: W530 green channel, cytotoxicity proxy. In outline:
(§2)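 Beta-lactamase reporter inhibition, read as CCF4 fluorescence ratio (ex 405, em 460/530 nm) after 2 h at RT. HEK293T UAS-bla cells, 2500/well, were stimulated with 9-cis-RA at 500 or 100 nM final alongside test compound for 18 h at 37 C.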

For test [11], the target named is Retinoic acid receptor RXR-alpha (Homo sapiens) (UniProt P19793). Described as above. The following applies: HEK293T RXRa-UAS-bla, beta-lactamase ratio, antagonist mode. In outline: as §2
Sequence of Retinoic acid receptor RXR-alpha (Homo sapiens) (P19793 whole entry, looked up): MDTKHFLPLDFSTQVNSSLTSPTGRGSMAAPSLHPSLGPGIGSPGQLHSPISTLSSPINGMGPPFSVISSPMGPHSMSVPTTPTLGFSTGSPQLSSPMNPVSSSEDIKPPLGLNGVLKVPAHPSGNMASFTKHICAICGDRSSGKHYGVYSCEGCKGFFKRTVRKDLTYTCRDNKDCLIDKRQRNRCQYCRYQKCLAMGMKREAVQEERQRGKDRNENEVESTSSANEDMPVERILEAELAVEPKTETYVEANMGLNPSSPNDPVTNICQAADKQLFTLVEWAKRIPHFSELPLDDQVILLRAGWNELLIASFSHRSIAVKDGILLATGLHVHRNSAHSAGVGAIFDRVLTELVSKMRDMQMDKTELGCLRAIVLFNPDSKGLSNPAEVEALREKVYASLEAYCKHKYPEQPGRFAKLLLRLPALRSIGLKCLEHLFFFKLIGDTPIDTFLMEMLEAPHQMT
Test [12] deals with Thyroid hormone receptor beta (Homo sapiens) (UniProt P10828). Briefly: qHTS assay for small molecule antagonists of thyroid hormone receptor beta signaling (AID 588547; active means well fitted inhibition curve with a large enough effect in the signal ratio, with a control signal flat, not every such curve was filed as active; the % refers to the signal ratio;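 further: cells stimulated with 0.4 nM T3 agonist during compound exposure; series mostly up to about 77 µM; on the % scale 0 is the no-effect control and ±100 the full control effect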). The following applies: TR-UAS-bla HEK293, beta-lactamase ratio, antagonist mode, 18 h. In outline:
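TR-UAS-bla GripTite HEK293 cells in 2% charcoal/dextran FBS medium were preincubated 4 h at 37 C, given compound (0.59 nM to 92 uM) plus 0.4 nM T3 (final) for 18 h, then CCF4 for 2 h at RT; Hill fit gave IC50.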

Test [13] can be described thus: qHTS assay for small molecule activators of the p53 signaling pathway (AID 651743; active means well fitted activation curve with a large enough effect in the signal ratio, not every such curve was filed as active; the % refers to the signal ratio; further: series mostly up to about 92 µM; % of control where 0% means no effect). The following applies: HCT-116 p53RE-bla, beta-lactamase FRET ratio, 16 h; stronger effect = higher value. Summed up: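 p53RE-bla HCT-116 cells with a stably integrated beta-lactamase reporter under p53 response elements were plated, rested 5 hours at 37 C/5% CO2, then exposed to compounds in DMSO for 16 hours at 37 C. LiveBLAzer B/G FRET substrate was read after 2 hours at room temperature.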

The nature of test [14]: qHTS assay for small molecule activators of the nuclear factor-kappa B (NF-kB) signaling pathway (AID 651749; active means well fitted activation curve with a large enough effect in the signal ratio; the % refers to the signal ratio; further: series mostly up to about 77 µM; % of control where 0% means no effect). The following applies: NF-kB-bla ME-180 cells, beta-lactamase FRET ratio, 16 h; stronger effect = higher value. In outline: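 ME-180 cells stably carrying a beta-lactamase reporter under an NF-kB response element were exposed to compound or DMSO vehicle for 16 hr at 37C, 5% CO2. Pathway activation was read by FRET, since reporter expression disrupts FRET.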

Test [15] has as its target Glucocorticoid receptor (Homo sapiens) (UniProt P04150). Briefly: qHTS assay for small molecule antagonists of glucocorticoid receptor signaling (AID 588533; active means well fitted inhibition curve with a large enough effect in the signal ratio, with a control signal flat, not every such curve was filed as active; the % refers to the signal ratio). Summed up: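 Antagonist-mode qHTS: compound titrations added to GRE-bla HeLa cells, then dexamethasone 2 nM final; 18 h, 37 C. CCF4 FRET fluorescence normalized to dexamethasone and DMSO; IC50 from Hill fit.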
The target in test [16] is Voltage-gated inwardly rectifying potassium channel KCNH2 (Homo sapiens) (UniProt Q12809). Briefly: qHTS Assay for Small Molecule Inhibitors of the Human hERG Channel Activity (AID 588834; active means well fitted inhibition curve with a large enough effect;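 further: top concentration of the series differs between compounds; on the % scale 0 is the no-effect control and ±100 the full control effect; lower thallium flux fluorescence means stronger hERG block; nearly all actives have a fitted effect of over 50% in size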). Summed up: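 Kinetic FDSS fluorescence; U2OS + hERG BacMam (~100 virus particles/cell); FluxOR Tl+ flux; ~10 min cpd; AC50 (Hill).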
Sequence of Voltage-gated inwardly rectifying potassium channel KCNH2 (Homo sapiens) (Q12809 whole entry, looked up): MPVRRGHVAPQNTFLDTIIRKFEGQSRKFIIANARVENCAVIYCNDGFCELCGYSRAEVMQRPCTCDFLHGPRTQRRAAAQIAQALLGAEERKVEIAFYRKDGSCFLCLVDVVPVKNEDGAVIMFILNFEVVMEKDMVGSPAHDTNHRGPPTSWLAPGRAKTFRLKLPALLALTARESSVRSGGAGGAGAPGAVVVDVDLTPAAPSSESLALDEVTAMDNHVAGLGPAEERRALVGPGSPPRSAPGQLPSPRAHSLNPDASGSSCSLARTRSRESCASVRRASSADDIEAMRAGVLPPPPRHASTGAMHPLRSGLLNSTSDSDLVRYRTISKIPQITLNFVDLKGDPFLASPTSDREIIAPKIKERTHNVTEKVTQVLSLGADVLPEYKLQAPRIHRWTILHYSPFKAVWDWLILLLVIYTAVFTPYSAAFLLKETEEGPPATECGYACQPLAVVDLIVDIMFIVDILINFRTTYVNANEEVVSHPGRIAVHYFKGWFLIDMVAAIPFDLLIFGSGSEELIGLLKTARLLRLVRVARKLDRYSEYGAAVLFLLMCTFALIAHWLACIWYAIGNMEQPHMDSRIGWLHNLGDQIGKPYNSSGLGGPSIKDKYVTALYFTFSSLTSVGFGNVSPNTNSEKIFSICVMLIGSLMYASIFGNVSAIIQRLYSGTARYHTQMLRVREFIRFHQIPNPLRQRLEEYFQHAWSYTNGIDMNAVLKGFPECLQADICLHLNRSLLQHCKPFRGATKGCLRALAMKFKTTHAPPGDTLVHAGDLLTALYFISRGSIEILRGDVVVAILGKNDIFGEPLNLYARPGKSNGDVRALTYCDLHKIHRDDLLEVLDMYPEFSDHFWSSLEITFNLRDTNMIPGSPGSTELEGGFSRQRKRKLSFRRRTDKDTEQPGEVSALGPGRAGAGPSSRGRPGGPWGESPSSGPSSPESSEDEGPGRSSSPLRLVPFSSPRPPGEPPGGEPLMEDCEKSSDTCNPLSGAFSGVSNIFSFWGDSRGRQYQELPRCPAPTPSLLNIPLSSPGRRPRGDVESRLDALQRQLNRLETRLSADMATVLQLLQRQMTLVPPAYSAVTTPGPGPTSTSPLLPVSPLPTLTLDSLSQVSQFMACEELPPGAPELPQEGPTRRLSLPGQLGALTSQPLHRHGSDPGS
The nature of test [17]: qHTS assay for small molecule agonists of the antioxidant response element (ARE) signaling pathway (AID 651741; active means well fitted activation curve with a large enough effect in the signal ratio; the % refers to the signal ratio; further: % of control where 0% means no effect). Summed up:
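ARE-bla HepG2 cells (beta-lactamase reporter under ARE control) were plated at 2,000 cells/well, preincubated 5 h at 37 C/5% CO2, then treated with DMSO-dissolved compounds for 16 h at 37 C; LiveBLAzer B/G FRET substrate added, fluorescence read after 2 h at room temperature.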

Test [18] has as its target Glucocorticoid receptor (Homo sapiens) (UniProt P04150). Briefly: qHTS assay for small molecule agonists of glucocorticoid receptor signaling (AID 588532; active means well fitted curve in the direction sought with a large enough effect in the signal ratio, with a control signal flat; the % refers to the signal ratio;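 further: 100% = dexamethasone at 0.1 µM and 0% = DMSO only wells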). Conditions: HeLa MMTV-bla, beta-lactamase ratio, agonist, 18 h; stronger effect = higher value; percent of dexamethasone control, DMSO zero. In outline: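 Titration series, up to 92 uM, applied to GRE-bla HeLa cells for 18 h at 37 C. Detection by CCF4 FRET substrate after 2 h at RT.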

Structures are written as SMILES. Results filed as inconclusive are left out. Active and inactive are the calls of the source. Unless noted, the call rests on the fitted dose curve.

Sequence of Peroxisome proliferator-activated receptor delta (Homo sapiens) (Q03181 whole entry, looked up): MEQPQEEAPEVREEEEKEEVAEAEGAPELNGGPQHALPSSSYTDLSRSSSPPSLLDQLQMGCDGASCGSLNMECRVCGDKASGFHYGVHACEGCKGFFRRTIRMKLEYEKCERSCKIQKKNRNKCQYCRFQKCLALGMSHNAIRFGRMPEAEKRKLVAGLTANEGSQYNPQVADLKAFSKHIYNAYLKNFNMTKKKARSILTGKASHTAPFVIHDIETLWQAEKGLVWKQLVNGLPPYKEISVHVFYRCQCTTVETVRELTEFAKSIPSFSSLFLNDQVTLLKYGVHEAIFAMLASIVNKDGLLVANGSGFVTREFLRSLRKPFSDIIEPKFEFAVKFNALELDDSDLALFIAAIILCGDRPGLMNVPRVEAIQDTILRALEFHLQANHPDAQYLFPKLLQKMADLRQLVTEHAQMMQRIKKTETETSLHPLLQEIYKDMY
Sequence of Thyroid hormone receptor beta (Homo sapiens) (P10828 whole entry, looked up): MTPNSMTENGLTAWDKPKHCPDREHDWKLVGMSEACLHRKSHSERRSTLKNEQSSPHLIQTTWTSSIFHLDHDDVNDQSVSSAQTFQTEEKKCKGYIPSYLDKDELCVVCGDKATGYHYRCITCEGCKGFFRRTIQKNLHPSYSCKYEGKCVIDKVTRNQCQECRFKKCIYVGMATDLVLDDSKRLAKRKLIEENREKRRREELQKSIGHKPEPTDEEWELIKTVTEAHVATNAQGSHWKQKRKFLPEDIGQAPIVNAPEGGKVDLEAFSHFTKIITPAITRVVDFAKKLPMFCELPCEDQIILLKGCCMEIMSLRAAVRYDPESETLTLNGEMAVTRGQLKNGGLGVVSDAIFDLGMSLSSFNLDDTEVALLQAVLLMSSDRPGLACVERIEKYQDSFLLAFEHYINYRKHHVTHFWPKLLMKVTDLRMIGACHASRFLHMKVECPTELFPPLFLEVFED
Sequence of Vitamin D3 receptor (Homo sapiens) (P11473 whole entry, looked up): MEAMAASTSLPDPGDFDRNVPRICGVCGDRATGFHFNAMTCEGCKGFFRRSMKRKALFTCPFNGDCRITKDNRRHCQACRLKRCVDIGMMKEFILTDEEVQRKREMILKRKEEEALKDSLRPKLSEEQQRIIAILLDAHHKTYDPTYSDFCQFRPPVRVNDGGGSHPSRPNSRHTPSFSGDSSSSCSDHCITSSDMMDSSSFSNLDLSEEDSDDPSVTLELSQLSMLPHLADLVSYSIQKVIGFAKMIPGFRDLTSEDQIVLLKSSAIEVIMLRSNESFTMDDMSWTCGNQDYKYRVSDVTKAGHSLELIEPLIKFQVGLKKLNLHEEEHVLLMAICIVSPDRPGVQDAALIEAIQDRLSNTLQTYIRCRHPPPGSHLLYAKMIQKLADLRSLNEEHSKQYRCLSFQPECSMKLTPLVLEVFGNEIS
Sequence of Peroxisome proliferator-activated receptor gamma (Homo sapiens) (P37231 whole entry, looked up): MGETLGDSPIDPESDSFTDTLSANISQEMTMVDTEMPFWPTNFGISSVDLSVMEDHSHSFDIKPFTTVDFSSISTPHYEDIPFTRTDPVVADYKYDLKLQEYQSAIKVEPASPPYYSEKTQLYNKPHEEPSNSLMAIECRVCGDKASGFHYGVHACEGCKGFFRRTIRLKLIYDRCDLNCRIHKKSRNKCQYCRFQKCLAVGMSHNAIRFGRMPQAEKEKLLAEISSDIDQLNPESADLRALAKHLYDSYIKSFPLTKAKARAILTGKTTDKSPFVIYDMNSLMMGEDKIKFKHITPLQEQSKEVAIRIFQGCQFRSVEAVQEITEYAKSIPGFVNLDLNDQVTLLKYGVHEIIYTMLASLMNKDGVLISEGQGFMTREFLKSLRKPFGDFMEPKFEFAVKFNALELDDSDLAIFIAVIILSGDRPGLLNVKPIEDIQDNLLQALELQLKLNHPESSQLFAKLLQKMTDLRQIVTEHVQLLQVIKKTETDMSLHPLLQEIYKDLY
Sequence of Glucocorticoid receptor (Homo sapiens) (P04150 whole entry, looked up): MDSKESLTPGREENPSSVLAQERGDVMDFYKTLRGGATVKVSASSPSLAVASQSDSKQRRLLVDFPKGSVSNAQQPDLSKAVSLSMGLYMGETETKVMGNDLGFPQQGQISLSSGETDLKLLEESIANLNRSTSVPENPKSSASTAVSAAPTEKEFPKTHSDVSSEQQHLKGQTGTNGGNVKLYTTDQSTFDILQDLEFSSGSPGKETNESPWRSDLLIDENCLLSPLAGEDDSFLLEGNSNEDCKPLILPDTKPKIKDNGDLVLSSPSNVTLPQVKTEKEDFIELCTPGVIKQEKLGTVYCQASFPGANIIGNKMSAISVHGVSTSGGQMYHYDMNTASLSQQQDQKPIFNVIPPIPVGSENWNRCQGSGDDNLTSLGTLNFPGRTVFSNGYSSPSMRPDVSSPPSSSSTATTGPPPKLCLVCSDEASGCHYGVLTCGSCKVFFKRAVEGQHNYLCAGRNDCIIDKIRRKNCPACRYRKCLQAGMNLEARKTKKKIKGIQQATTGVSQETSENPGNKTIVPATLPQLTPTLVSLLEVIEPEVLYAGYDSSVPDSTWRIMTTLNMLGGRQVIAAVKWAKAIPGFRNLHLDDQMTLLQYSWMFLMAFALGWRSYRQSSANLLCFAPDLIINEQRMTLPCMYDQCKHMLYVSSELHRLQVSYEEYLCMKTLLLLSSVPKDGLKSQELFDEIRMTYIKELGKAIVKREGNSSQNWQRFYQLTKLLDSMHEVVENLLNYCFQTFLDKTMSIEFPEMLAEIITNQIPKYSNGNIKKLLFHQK
Sequence of Bile acid receptor (Homo sapiens) (Q96RI1 whole entry, looked up): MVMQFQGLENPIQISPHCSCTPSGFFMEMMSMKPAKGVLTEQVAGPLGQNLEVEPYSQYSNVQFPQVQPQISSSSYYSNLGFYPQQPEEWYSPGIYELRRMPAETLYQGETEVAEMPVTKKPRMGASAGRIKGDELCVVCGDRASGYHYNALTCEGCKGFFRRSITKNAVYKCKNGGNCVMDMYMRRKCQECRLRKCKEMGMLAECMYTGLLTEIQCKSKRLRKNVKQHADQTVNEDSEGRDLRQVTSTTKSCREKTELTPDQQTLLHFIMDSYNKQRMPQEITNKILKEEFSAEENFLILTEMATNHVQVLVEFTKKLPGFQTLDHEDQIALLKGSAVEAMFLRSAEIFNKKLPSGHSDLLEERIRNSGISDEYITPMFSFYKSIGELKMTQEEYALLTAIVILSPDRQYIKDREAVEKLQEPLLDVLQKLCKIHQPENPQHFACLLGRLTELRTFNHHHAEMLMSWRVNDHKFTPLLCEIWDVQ

As to `C(=C/c1ccccc1)/c1ccccc1`, the molecule was called inactive in test [1], in test [4], in [5], in test [6], in [8] and in test [9]. Also, the max response is 11.7% in test [2], -10% in [7], -6.97% in test [10] and -3.93% (inactive) in [11]. The Potency entry in [3] is “inactive”. The activity change % (negative = inhibition) in [12] was -6.07% (inactive). For the same molecule, the activation was -2.17% (inactive) in [13] and -0.123% (inactive) in [14].
For `CC(=O)c1cccc([N+](=O)[O-])c1`, the result in [1], in test [15], in test [4], in [5], in test [6] and in test [8] was inactive. For the same molecule, the molecule was classed as inactive in test [9]. Moreover, the max response is 13.5% in test [2], -6.78% in test [7], 3.27% in test [10] and 7.36% (inactive) in test [11]. The activity change % (negative = inhibition) in test [12] was 10.7% (inactive). For the same molecule, the Potency result in test [16] and in test [17] was “inactive” in each case. Moreover, the activation in test [13] was -3.72% (inactive).
As to `O=C1C=CCCC1`, the molecule was called inactive in test [1], in test [4], in test [8] and in [9]. The max response in test [2] was -11%; in test [7] it was 8.41%; in [10], -1.74%; in [11], -1.33% (inactive). Besides, the Potency entry in test [3] and in test [16] was “inactive” in each case. Further, in test [12], the activity change % (negative = inhibition) is -3.89% (inactive). The activation in test [13] is -3.28% (inactive); in test [14] it was -0.0951% (inactive).
As for `O=P(O)(OCc1ccccc1)OCc1ccccc1`, the result in test [1], in [4], in test [5], in test [6], in test [8] and in [9] was inactive. In addition, the max response in test [7] was 6.08%; in [10] it was -0.49%; in [11] it was -5.97% (inactive). The activity change % (negative = inhibition) in test [12] was 0.248% (inactive). Moreover, in test [17], the Potency result is “inactive”. For the same molecule, in [13], the activation was -2.58% (inactive).
Take `OCCO`: the call in test [1], in test [4], in test [5], in test [6], in test [8] and in test [9] was inactive. Besides, the max response was 7.28% in [7], 0.506% in test [10] and 11.2% (inactive) in test [11]. For the same molecule, the activity change % (negative = inhibition) in [12] was 21% (inactive). For the same molecule, the Potency entry in test [16] and in test [17] was “inactive” each time. The activation in test [13] was -3.22% (inactive); in test [14] it was -0.33% (inactive).
Turning to `C=CCOC(=O)COCCC(C)C`, the activation was -3.64% (inactive) in test [18] and -0.303% (inactive) in test [14]. The molecule was classed as inactive in test [15], in [4], in [8] and in [9]. In addition, the max response in [2] was 79.8%; in test [7] it was -2.63%; in [10], -11.5%; in test [11], 9.99% (inactive). Besides, the Potency entry in test [3], in [16] and in test [17] was “inactive” each time.
For `CNc1ccccc1`, the figures for the activation in test [18], in test [13] and in test [14] were 19.8% (inactive), 2.04% (inactive) and -1.25% (inactive), respectively. The molecule was called inactive in test [15], in [4], in test [5], in test [6] and in test [8]. Further, the max response in test [2] is -16.9%; in test [7] it was -0.986%; in [10] it was -0.675%; in [11], 29.8% (inactive). Also, the Potency result in test [3], in test [16] and in test [17] was “inactive” in each case. Moreover, in test [12], the activity change % (negative = inhibition) was -1.47% (inactive).

These data come from PubChem BioAssay (NCATS).
